Measured values published in PubChem BioAssay (NCI).
Compounds without any hit were thinned out: in the full panel of roughly 83,000, 20% have a hit.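 A percent growth of 40 corresponds to 60% growth inhibition; 0 means no net growth; -100 means all cells died. Active threshold: below 10.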 The source made the active and inactive calls. *1 amine or outer side, *2 acyl side, *3 side chain or, on linkers, in order; H or OH if unused. Where a SMILES comes first, the peptide text is derived from it. Bridges are numbered along the chain shown (N, C = ends). Roman numbers before positions name the chains, in order. [ ]: non-standard residue; d: D form. Actinocin(1to9) = Cc1c2oc3c(C)ccc(C(=O)[*:2])c3nc-2c(C(=O)[*:1])c(N)c1=O; NMeV = CN[CH](C(=O)O)C(C)C; Sar = CNCC(=O)O

Test system: KM12 colon
Assay: NCI-60 one-dose screen, 48 h (100 = growth as untreated, 0 = no growth, -100 = all killed)
Details: 10 µM unless noted
Description: Growth inhibition of the KM12 human tumor cell line is measured as a screen for anti-cancer activity. Cells are grown in 96 well plates and exposed to the test compound for 48 hours. Compounds are tested at a single concentration, which is 10^-5 M for most compounds. The reported endpoint is percent growth (GI% or GIPRCNT), where numbers from 0 - 100% represent growth inhibition, and numbers from -100% - 0 represent cell death. For example, a value of 40 represents 60% growth inhibition. A value of 0 means no net growth occurred over the course of the experiment. A value of -40 indicates 40% of cells at the beginning of the experiment died by the end of the experiment. A value of -100 means all cells are dead at the end of the experiment.
NCI-60 Human Tumor Cell Lines Screen was performed using the standard one-dose NCI protocol, which is described in more detail at https://dtp.cancer.gov/discovery_development/nci-60/default.htm.
Compounds with GIPRCNT values below 10 were considered active. Activity score was based on GIPRCNT using the following formula: […]
Score is 0 for GIPRCNT values of 100 or above, 50 for GIPRCNT values of 0, and 100 for GIPRCNT values of -100.

SMILES | growth
CC(=O)c1ccc2c(c1)CCc1ccccc1-2 | 109% (inactive)
CCN1CCCC(Nc2cc(C)nc(/N=C(/N)Nc3ccc(Cl)c(Cl)c3)n2)C1 (stereo not given) | -14.8% (active)
Cc1ccc(Nc2ccc(O)c3c2C(=O)c2c(O)ccc(Nc4ccc(C)cc4)c2C3=O)cc1 | 112% (inactive)
CCOc1ccc2c(c1)/C(=C\C=C\C1CC(C)C3CC(OCC)CCC3N1CC)CC(C)N2CC (stereo not given) | 0.998% (active)
CC(C)=CCCC(C)C1=C(O)C(=O)C(C)=CC1=O (stereo not given) | 86.8% (inactive)
CCCCCCCCCCCC(=O)OC(C)C(=O)NCCCC (stereo not given) | 105% (inactive)
CC(=O)Nc1ccc(C(=O)CCl)cc1 | 85.7% (inactive)
COC(=O)c1nc(=S)[nH]c(C(=O)OC)c1C(=O)c1ccc(Cl)c(Cl)c1 | 112% (inactive)
CC(C)N=C(N)/N=C(\N)Nc1ccc2ccc3ccccc3c2c1 | -82.2% (active)
COc1cc(NCc2ccc3nc(N)nc(N)c3c2C)cc(OC)c1OC (tested in a mixture with another compound) | 14.8% (inactive)
OC(c1cc(C23CC4CC(CC(C4)C2)C3)nc2c(Cl)cc(Cl)cc12)C1CCCCN1 (stereo not given) | -91.4% (active)
CN=C(N)N/N=C(\c1ccccc1)c1ccc(Br)cc1 | 9.22% (active)
CCOC(=O)NC(/C=C/c1ccccc1)NC(=O)OCC | 107% (inactive)
CN(C)c1ccc(/C=C/c2ccnc3ccccc23)cc1 | 29.9% (inactive)
N#CCc1cccc2ccccc12 | 110% (inactive)
CCCCCCCCCCCCSC(=N)N | -21.1% (active)
Clc1ccc(Cc2nc3ccccc3s2)cc1 | 93.2% (inactive)
O=S(=O)(O)c1cnccn1 | 98.9% (inactive)
CN(C)c1ccc(C(C#N)(c2ccccc2)c2ccc(N(C)C)cc2)cc1 | 65.5% (inactive)
CC(C)Nc1ccc(Nc2ccc(NC(C)C)cc2)cc1 | 29.3% (inactive)

SMILES | growth
Oc1ccc(Cl)cc1Cc1cc(Cl)ccc1O | 72.5% (inactive)
C=C(C(N)=O)C(N)C(=O)O (stereo not given) | 95.9% (inactive)
CC(=O)N1CC(=O)NC1=S | 103% (inactive)
Cc1nc([N+](=O)[O-])c(Sc2nncc(-c3ccccc3)n2)n1C | 104% (inactive)
CCCCCCCCCCCCCCCCSC(=NCC)NCC | -30.7% (active)
Oc1ccc(Br)cc1Sc1cc(Br)ccc1O | 92.9% (inactive)
CCCCC(C=O)(C=C=C(C)C)CC (stereo not given) | 109% (inactive)
COc1cc(/C=C2\SC(=S)N(/C=C/c3nc4ccccc4[nH]c3=O)C2=O)cc(OC)c1OC | 90.4% (inactive)
Nc1cccc2cccc([N+](=O)[O-])c12 | 113% (inactive)
COc1cc(NC(=O)C2=C(C)NC(C)=C(C(=O)Nc3cc(OC)c(Cl)cc3OC)C2c2cccc([N+](=O)[O-])c2)c(OC)cc1Cl | 18.3% (inactive)
Clc1ccc(-n2ncc3c(NCCCN4CCOCC4)ncnc32)cc1 | 103% (inactive)
CCC(C)C1NC(=O)C(NC(=O)c2c3nc4c(C(=O)NC5C(=O)NC(C(C)CC)C(=O)N6CCCC6C(=O)N(C)CC(=O)N(C)C(C(C)C)C(=O)OC5C)ccc(C)c4oc-3c(C)c(=O)c2N)C(C)OC(=O)C(C(C)C)N(C)C(=O)CN(C)C(=O)C2CCCN2C1=O (stereo not given) (I: TIP[Sar][NMeV] / II: TIP[Sar][NMeV]; ester I:1-I:C, II:1-II:C; linker I:N-II:N via Actinocin(1to9); configuration not given here) | -25.6% (active)
CCCCCCCCc1cc(Cl)c(O)c(Cl)c1 | 101% (inactive)
O=C(NOC(=O)c1ccccc1)c1ccccc1 | 101% (inactive)
COc1c(C)c2c(c(O)c1C/C=C(\C)CCC(=O)O)C(=O)OC2 | 29.1% (inactive)
CC(C)=C1C=C2CC[C@@H]3[C@](C)(CCC[C@@]3(C)C(=O)O)[C@H]2CC1 | 101% (inactive)
O=C1C=CC(=O)c2c(O)c(CO)c(CO)c(O)c21 | 115% (inactive)
Cc1cc2cccnc2c2ncccc12 | 28.5% (inactive)
COC(=O)C(=[N+]=[N-])C(=O)c1ccc([N+](=O)[O-])o1 | 94.9% (inactive)
Cc1cc(C)c([I+]c2c(C)cc(C)cc2C)c(C)c1 | -75.9% (active)
